Results on 5 compounds are retold here after PubChem BioAssay AID488908 (National Center for Advancing Translational Sciences (NCATS), 2010).

Results filed as inconclusive are left out. Values without a mark were called inactive. Calls follow the shape of the dose curve; as a rule, active = well fitted inhibition curve with a large enough effect; inconclusive = small, poorly fitted or top-dose-only effect; inactive = flat fitted curve, though single readings scatter.

This assay is described as follows: Secondary Assay for lipid storage modulators: Cytotoxcity for probe SAR. Particulars: Drosophila S3 cells viability, CellTiter-Glo luminescence, 24 h; series mostly up to 46.1 µM; activity change, negative = cytotoxicity: at the top concentration. The source says:
NIH Molecular Libraries Probe Production Centers Network [MLPCN] NIH Chemical Genomics Center [NCGC] MLPCN Grant: 1 R03 MH085686-01 Assay Submitter (PI): Beller, Mathias; Max-Planck-Institut fur Biophysikalische Chemie, Germany. NCGC Assay Overview: Storing lipids as a reservoir for energy or the anabolism of elementary metabolites is a common feature of probably all cells and is conserved from bacteria to humans. The universal cellular lipid storage organelle is the so-called lipid storage droplet (LD). Although ubiquitous, LDs share a simple structure composed of a hydrophobic core that harbors the storage lipids, which is shielded by a droplet-specific phospholipid monolayer to which proteins are attached. The current model of LD biogenesis involves an incorporation of the lipid core into the membrane leaflets of the endoplasmic reticulum (ER) followed by a subsequent budding-like maturation of a LD, which ultimately pinches off. Once released, LD volume can increase by localized lipogenesis or fusion of existing droplet. Storage lipids are re-mobilized enzymatically by lipase activity. Lipase regulation in the adipocyte is heavily studied and involves multiple components including catecholamine signaling, the LD-associated proteins Perilipin and comparative gene identification (CGI-58) and at least two lipases named hormone sensitive lipase (HSL) and adipocyte triglyceride lipase (ATGL). LD regulation outside of the adipocyte is poorly understood and only few components are known. However, there is an urgent need to learn more about ectopic fat depots as mislocalized storage of lipids, for example in the liver or muscle, is an eminent health problem associated with insulin resistance or the metabolic syndrome. We developed a laser-scanning cytometer assay to enable 1,536-well screening and combined the results of the small molecules screen with an RNAi database based on lipid storage. The compound was tested here for cytotoxcity using CellTiter-Glo.
Assay Protocol Summary: Cytotoxcity assay was performed with embryonic Drosophila S3 cells (Bloomington Drosophila Genomics Resource Center [DGRC]). We dispensed 4 uL of cells at 1.25 x 10^6 cells/mL into Greiner solid white 1,536-well plates with a bottle-valve solenoid-based dispenser (Aurora) to obtain 5,000 cells/well. A total of 23 nL of compound solution of different concentrations were transferred to the assay plates using a Kalypsys pin tool equipped with a 1,536-pin array containing 10-nL slotted pins (FP1S10, 0.457-mm diameter, 50.8 mm long; V&P Scientific). One microliter of oleic acid (400 uM) was added, and the plate was lidded with stainless steel rubber gasket lined lids containing pinholes. After 24 hrs of incubation at 24 degrees Celsius and 95% humidity, 4 uL of CellTiter-Glo (Promega) was added to the wells. Luminescence was detected on the Perkin Elmer ViewLux.
With `CCOc1ccc(CCNC(=O)c2ccccc2)cc1OCC`, the “activity change, negative = cytotoxicity” value is -13.3%.
In the case of `CCOc1ccc(CCNC(=O)c2ccc(C(=O)c3ccccc3)cc2)cc1OCC`, the “activity change, negative = cytotoxicity” value is -22.2%.
The figure for `CCC/C=C/C/C=C/C=C/C=N/NN=O` is -22.4%.
In the case of `CCOC(=O)C1CCN(C(=O)C2(NC(=O)Nc3ccccc3Cl)CCCC2)CC1`, the “activity change, negative = cytotoxicity” value is -6.46%.
For `CCOc1ccc(CCNC(=O)c2ccc(Oc3ccccc3)cc2)cc1OCC` the value was -11.1%.
